High-throughput results deposited in PubChem by National Center for Advancing Translational Sciences (NCATS).
SW480 rerep: induces DNA re-replication in SW480 colon adenocarcinoma cells | SW480 DNA re-replication, Hoechst DNA content imaging, 48 h | Potency, µM (series often up to 46.1 µM), for inactives: top-dose re-replication activation, usual class: activators | 1.8% of 340,000 active | AID 624297; further: potency means the concentration at half of the fitted maximal effect; % of control where 0% means no effect; nearly all actives have a fitted effect of over 55% in size
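First, 250 cells per well were seeded. Next, compound or vehicle (23 nL) was pinned in, plates sat 48 hr at 37 C. Finally Hoechst was added for 40 min before fluorescence scanning.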
DT40 TDP1 no CPT: qHTS for Inhibitors of human tyrosyl-DNA phosphodiesterase 1 (TDP1): qHTS in cells in absence of CPT; DT40 Tdp1-/- hTDP1 cells, no CPT, ATP luminescence, 48 h; AID 686978, 2013; 15% of 420,000 active; Potency, µM (highest dose often 46.2 µM), without a hit: at the highest dose activity change, negative = growth inhibition, most hits filed as inhibitors; further: potency means the concentration at half of the fitted maximal effect; on the % scale 0 is the no-effect control and ±100 the full control effect; nearly all actives have a fitted effect of over 55% in size
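DT40 Tdp1-/-;hTDP1 cells, no CPT (DMSO vehicle only), 400 cells/well; compounds pin-transferred; ≥48 hr, 37 °C; CellTiter-Glo 30 min RT dark, luminescence read.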
TDP1 cell CPT: DT40-hTDP1 cell growth loss with CPT; 12% of 420,000 active; chicken DT40 Tdp1-/-;hTDP1 cells + 20 nM CPT, ATP luminescence, 48 h; Potency, µM (series often up to 46.2 µM), inactives show top-dose activity change, negative = growth inhibition, usual class: inhibitors; further: potency means the concentration at half of the fitted maximal effect; on the % scale 0 is the no-effect control and ±100 the full control effect; nearly all actives have a fitted effect of over 55% in size
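Chicken DT40 Tdp1-/- cells stably complemented with human TDP1 were seeded at 400 cells/well in medium containing 20 nM camptothecin, exposed to pin-transferred compounds, and grown at 37 °C for at least 48 hr. Viability was read as ATP luminescence.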
Chronic BCR inh: blocks chronic active B-cell receptor signaling; ABC-DLBCL IkBa-CBG/CBR reporter, luminescence ratio, 4 h; Potency, µM (highest dose often 46.1 µM), for the others: at the highest dose activity change, negative = inhibition, most hits filed as inhibitors; 0.05% of 340,000 active; AID 493014; active means well fitted inhibition curve with a large enough effect in the signal ratio, with a control signal flat, not every such curve was filed as active; inconclusive means small, poorly fitted or top-dose-only effect, or effect the other way, or a change in a side signal; the % refers to the signal ratio;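 further: potency means the concentration at half of the fitted maximal effect; plate controls were basal doxycycline-induced cells for no effect and cells given 10 µM MG132 for full effect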
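TMD8 human ABC-DLBCL cells with doxycycline-inducible IκBα–green luciferase fusion and unfused red luciferase, in 0.5% FBS medium; compounds up to 46 uM, 4 h at 37C. Green/red luminescence ratio, filter-overlap corrected, fitted to concentration-response curves.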
IL1B secr inh: inflammasome signaling inhibition, IL-1 beta readout. THP-1 LPS/ATP IL-1B secretion, AlphaLISA, 16 h; stronger effect = lower value. activity change, % at 57.5 µM. 4.7% of 360,000 active. AID 743279; in the data active means activity change below about -50%; inconclusive means mostly about -30% to -49%; further: on the % scale 0 is the no-effect control and ±100 the full control effect
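Secreted IL-1B measured by AlphaLISA bead assay after 16 h compound exposure of THP-1 cells; compounds (final up to 57.5 uM) added 1 h before LPS (250 ng/mL) and ATP (1.25 mM) stimulation; lower signal means less secretion.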
MCF10A rereplic: DNA re-replication induction in MCF 10a cells; MCF 10A DNA re-replication, Hoechst nuclear intensity, 48 h; Potency, µM (titrated, usually from 46.1 µM), for the others: at the highest dose activity, positive = re-replication, hits mostly activators; 2.9% of 350,000 active; AID 624296; further: potency means the concentration at half of the fitted maximal effect; % of control where 0% means no effect; nearly all actives have a fitted effect of over 50% in size
* = called active by the depositor; ? = inconclusive; / = not tested or not shown; [ ] = dose if it differs, or a comment. This is a sample that favours compounds with a hit; in the whole collection about 19% have one here. Unless noted, the call rests on the fitted dose curve; in most records, active means well fitted curve in the direction sought with a large enough effect; inconclusive means small, poorly fitted or top-dose-only effect, or another doubt; inactive means no such curve, though single readings can be large; an effect the other way counts as inactive or inconclusive.

SMILES	SW480 rerep	DT40 TDP1 no CPT	TDP1 cell CPT	Chronic BCR inh	IL1B secr inh	MCF10A rereplic
Cc1ccccc1NC(=O)C1CCN(S(=O)(=O)c2c(C)noc2/C=C/c2ccco2)CC1	/	-13%	-5%	/	/	/
COC(=O)c1cc(C)nc(Nc2nc(C(N)Cc3ccc(F)cc3)cs2)n1 (stereo not drawn)	/	-25%	?	/	-10	/
CCn1cc2nc(SCC(=O)Nc3ccc(OC)c(OC)c3)n(Cc3ccc(OC)cc3)c(=O)c2n1	-8%	?	?	?	0	6%
CC(=O)c1ccccc1NC(=O)c1cc(S(=O)(=O)N2CCOCC2)ccc1N1CCCC1	5%	21µM*	?	0%	-7	0%
COc1cccc(CN(C)C(=O)c2cc(-c3cccs3)nc3ccccc23)c1	-2%	18µM*	21µM*	2%	-11	?
O=C(c1ccc(Cl)c(S(=O)(=O)N2CCOCC2)c1)N(Cc1nnc(-c2ccccc2Cl)o1)C1CC1	-2%	15µM*	21µM*	-9%	-9	11%
CC(=O)Nc1cc(-c2ccc(CO)cc2)cn2c(-c3ccc(F)cc3)cnc12	/	16µM*	16µM*	/	?	/
Cc1cccc(C)c1NC(=O)c1sc(N)nc1-c1ccccc1	-55%	-22%	-19%	?	-10	-11%
CC(C)CC1NC(=O)c2cc(Cl)ccc2-n2c1nc1ccc(F)cc1c2=O (stereo not drawn)	/	/	/	1%	/	/
Cc1ccc2nc(-c3ccccc3)cc(C(=O)Nc3cccnc3)c2c1	-1%	?	?	0%	13	10%
Cc1ccc(S(=O)(=O)c2nnn3c2nc(N2CCN(c4ccc(F)cc4)CC2)c2cc(Cl)ccc23)cc1C	/	-9%	-11%	/	/	/
C=CCC1(CC=C)CCCN1C(=O)Cn1nnnc1CN(C)C(C)C	-6%	20%	-1%	?	33	15%
O=C([C@@H]1C[C@@H](Sc2nc3ccccc3[nH]2)CN1Cc1c(F)cccc1F)N1CCOCC1	/	-17%	-13%	/	/	/
Cc1ccc(-n2nc3c(n2)/C(=N/O)CC/C3=N\O)cc1	-8%	16µM*	?	?	-23	0%
N=C1/C(=C\c2ccc(-c3cccc(C(=O)O)c3)o2)C(=O)N=C2SC=C(c3ccccc3)N12	8.2µM*	?	?	1%	0	3.3µM*
COc1cc(OC)c(OC)cc1/C=C/c1cc(C(F)(F)F)[nH]c(=O)n1	18µM*	-27%	9%	0%	-7	23µM*
Cc1cccc(-n2c(N)cc(=O)nc2SCC(=O)Nc2ccccc2)c1	2%	-8%	4%	-5%	-5	-9%
CS(=O)(=O)N(CC(=O)N/N=C/c1ccco1)c1ccccc1Br	3%	-4%	-13%	0%	0	-6%
CC(C)CCNC(=O)Cn1cc(S(=O)(=O)Cc2ccc(F)cc2)c2ccccc21	/	?	26µM*	/	/	/
Cn1c(=O)cc(C(=O)N/N=C/c2ccc(F)cc2)[nH]c1=O	-24%	12%	12%	?	14	6%
Cn1c2c(c(=O)n(C)c1=O)C(C(F)(F)F)(C(F)(F)F)N=C(CCC1CCCCC1)N2	18%	3.7µM*	2.6µM*	-4%	-58*	?
CCCC(=O)N1CCCC(c2nc(-c3cccs3)no2)C1 (stereo not drawn)	-1%	26µM*	?	?	-14	?
OCC1CCCCN1CCNCc1cn[nH]c1-c1cccc2ccccc12 (stereo not drawn)	1%	16%	-12%	9%	?	-5%
Cc1c(C(=O)N(C)Cc2nc3ccccc3c(=O)[nH]2)oc2ccccc12	16µM*	23µM*	?	-1%	19	10µM*
Cc1cc(Cl)ccc1OCCCC(=O)OCC(=O)Nc1cccc(S(N)(=O)=O)c1	0%	2%	10%	4%	19	?
SMILES	SW480 rerep	DT40 TDP1 no CPT	TDP1 cell CPT	Chronic BCR inh	IL1B secr inh	MCF10A rereplic
CC(=O)c1ccc(OC(=O)Oc2ccc(C(C)=O)cc2)cc1	-2%	-26%	-24%	/	2	-1%
Cc1ccc(NCN2C(=O)C(=O)c3ccccc32)nc1	?	1.3µM*	2.3µM*	?	16	?
O=C(COC(=O)C12CC3CC(CC(Br)(C3)C1)C2)Nc1ccc2[nH]c(=O)[nH]c2c1	-7%	-1%	-3%	?	12	6%
CC(CNC(=O)c1ccc(-c2ccccc2)cc1)CN(C)C (stereo not drawn)	-10%	-9%	8%	-4%	-15	-2%
Cc1cc(C)nc(/N=C(\N)Nc2ccccc2-c2ccccc2)n1	3%	12µM*	16µM*	?	-98*	15%
Nc1ccc(Cc2ccc([N+](=O)[O-])cc2)cc1	-2%	?	-25%	/	-50*	11%
CSc1ccc(NC(=O)C2(C)CCN2C(=O)c2sccc2C)cc1 (stereo not drawn)	/	?	?	/	-71*	/
CCn1c(CSCc2ccc(C)cc2)n[nH]c1=S	-2%	?	0%	-2%	25	3%
O=C(CSc1nc2ncc(Cl)cc2[nH]1)N1CCC(Cc2ccccc2)CC1	0%	-8%	-30%	3%	0	7%
O=C(CCc1ccncc1)NC1CCCc2c1cnn2-c1ccc(F)cc1F (stereo not drawn)	?	?	?	13%	-12	4%
COc1ccc(C2/C(=C(\O)c3ccc4c(c3)CC(C)O4)C(=O)C(=O)N2Cc2cccnc2)c(OC)c1 (stereo not drawn)	25%	4%	-3%	3%	18	1%
Cc1cccc(NC(=O)c2oc3c(c2C)C(=O)CC(C)(C)C3)n1	-23%	5.2µM*	12µM*	-1%	-9	24%
O=C(Nc1ccccc1Cl)c1cc(C2CCCCN2C(=O)CCCc2ccccc2)on1 (stereo not drawn)	/	23µM*	29µM*	/	23	/
COc1ccc(-c2ccc(CN3C(C(C)C)C(=O)N(Cc4cn(CCC5OCCCO5)nn4)CCS3(=O)=O)cc2)cn1 (stereo not drawn)	/	21µM*	15µM*	/	22	/
CCCCNC(=O)C1C(c2ccccc2)=Nc2ccccc2N1C(=O)c1ccc(C(F)(F)F)cc1 (stereo not drawn)	/	15µM*	?	/	-6	/
Cc1ccc2nc(-c3ccccn3)c(N)n2c1	/	?	?	/	-4	/
COc1cccc(C(=O)NCC(=O)N2CCN(c3ccc(C(F)(F)F)cn3)CC2)c1	-48%	4.1µM*	7.3µM*	-7%	20	-3%
Cc1ccc(C23CC4CC(CC(NC(=O)NCCN(C)C)(C4)C2)C3)cc1	?	23µM*	?	-15%	-7	?
